PubChem BioAssay (Tox21)
Records with an inconclusive call do not appear. Active and inactive are the calls of the source. Unless noted, the call rests on the fitted dose curve.

What was measured:
[1] = Nuclear factor erythroid 2-related factor 2/antioxidant responsive element (Nrf2/ARE) small molecule agonists: qHTS cell viability counter screen in human keratinocytes (AID 1919968; active means well fitted curve in the direction sought with a large enough effect in the repeat runs; an effect the other way counts as inactive or inconclusive; further: nearly all actives have a fitted effect of over 55% in size)
Procedure, shortened: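 Parallel cytotoxicity read: KeratinoSens HaCaT cells, compound treatment 23 h, viability by CellTiter-Fluor fluorescence 1 h post-reagent.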

[2] = Nuclear factor erythroid 2-related factor 2/antioxidant responsive element (Nrf2/ARE) small molecule agonists: luciferase reporter gene qHTS assay in human keratinocytes (AID 1919969); further: nearly all actives have a fitted effect of over 35% in size; further: potency means the concentration at half of the fitted maximal effect
[3] = molecular target: Gonadotropin-releasing hormone receptor (Homo sapiens) (UniProt P30968); experiment: Human gonadotropin-releasing hormone receptor (GnRHR) small molecule agonists, calcium flux assay in GnRHR-HEK293 cells (AID 1920063); further: nearly all actives have a fitted effect of over 35% in size
Sequence of Gonadotropin-releasing hormone receptor (Homo sapiens) (P30968 whole entry, looked up): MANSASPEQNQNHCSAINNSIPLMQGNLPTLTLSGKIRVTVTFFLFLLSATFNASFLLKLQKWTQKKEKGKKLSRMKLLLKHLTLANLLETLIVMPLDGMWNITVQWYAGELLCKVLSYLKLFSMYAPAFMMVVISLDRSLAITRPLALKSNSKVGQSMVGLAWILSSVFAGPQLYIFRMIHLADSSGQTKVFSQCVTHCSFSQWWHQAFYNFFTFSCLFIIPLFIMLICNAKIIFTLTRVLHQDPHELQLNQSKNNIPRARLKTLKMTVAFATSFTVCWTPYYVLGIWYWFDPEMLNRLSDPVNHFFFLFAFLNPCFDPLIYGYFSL
Procedure, shortened: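 Calcium flux, agonist mode, human GnRHR stably integrated in HEK293; dye 1 h at 37 C before compound; Ex/Em=480/540 kinetic read, 3 min; 15 concentrations, triplicate.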

[4] = molecular target: KiSS-1 receptor (Homo sapiens) (UniProt Q969F8); experiment: Human kisspeptin (KISS1R) small molecule agonists, calcium flux assay in KISS1R-HEK293 cells (AID 1920064; active means well fitted curve in the direction sought with a large enough effect in the repeat runs; an effect the other way counts as inactive or inconclusive)
Sequence of KiSS-1 receptor (Homo sapiens) (Q969F8 whole entry, looked up): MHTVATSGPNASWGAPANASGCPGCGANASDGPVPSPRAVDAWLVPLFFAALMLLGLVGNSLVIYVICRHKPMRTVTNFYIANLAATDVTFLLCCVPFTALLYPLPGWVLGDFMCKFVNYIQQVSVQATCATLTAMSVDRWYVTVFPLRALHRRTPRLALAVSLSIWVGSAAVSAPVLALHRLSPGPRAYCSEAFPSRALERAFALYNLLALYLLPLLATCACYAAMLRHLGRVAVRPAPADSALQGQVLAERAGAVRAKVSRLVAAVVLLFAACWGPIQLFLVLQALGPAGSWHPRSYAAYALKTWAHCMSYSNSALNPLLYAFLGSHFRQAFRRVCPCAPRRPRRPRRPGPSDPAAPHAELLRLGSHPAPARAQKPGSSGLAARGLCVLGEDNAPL
Procedure, shortened: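 Triplicate 15-concentration series were applied to dye-loaded human KISS1R HEK293 cells, and agonist-evoked calcium fluorescence was captured for 3 min.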

[5] = G protein-coupled receptor (GPCR) small molecule agonists, calcium flux assay: HEK293 wild type cell line counter screen (AID 1920065)
Procedure, shortened: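 Non-specific calcium responders were flagged by adding DMSO-dissolved compounds to dye-loaded cells and reading 480/540 nm fluorescence each second for 3 min; ATP served as positive control.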

[6] = p53 small molecule agonists, cell-based qHTS assay with human liver microsomes: qHTS cell viability counter screen (AID 1963579); further: nearly all actives have a fitted effect of over 45% in size
Procedure, shortened: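 In this multiplexed counter screen, the reporter plates were subsequently treated with CellTiter-Glo so that cell viability, reflected by luminescence, could be recorded for p53RE-bla cells dosed 16 h with compounds under microsomal activation (HLM and NADPH).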

[7] = p53 small molecule agonists, cell-based qHTS assay with rat liver microsomes: qHTS cell viability counter screen (AID 1963580); further: nearly all actives have a fitted effect of over 45% in size
Procedure, shortened: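 Counter screen for cytotoxicity under metabolic activation: rat liver microsomes and NADPH, 0.5 mg/mL final each, added with compounds to p53RE-bla HCT-116 cells; 16 h at 37 C, then ATP luminescence read.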

[8] = p53 small molecule agonists, cell-based qHTS assay: qHTS cell viability counter screen (AID 1963581); further: nearly all actives have a fitted effect of over 45% in size
Procedure, shortened: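 Multiplexed with the reporter read, a CellTiter-Glo step (30 min, room temperature) gauges ATP-based viability of HCT-116 p53RE-bla cells after 16 h compound incubation at 37 C.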

[9] = p53 small molecule agonists, cell-based qHTS assay (AID 1963582; active means well fitted activation curve with a large enough effect in the signal ratio in the repeat runs, not every such curve was filed as active; the % refers to the signal ratio)
Procedure, shortened: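 Beta-lactamase reporter cells (p53RE-bla) treated with compounds for 16 h at 37 C; FRET substrate, 2 h, room temperature; fluorescence intensity.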

[10] = molecular target: 5-hydroxytryptamine receptor 2A (Homo sapiens) (UniProt P28223); experiment: 5-hydroxytryptamine receptor 2A (HTR2A) small molecule antagonists, cell-based qHTS assay (AID 1963586); further: nearly all actives have a fitted effect of over 45% in size; further: potency means the concentration at half of the fitted maximal effect
Sequence of 5-hydroxytryptamine receptor 2A (Homo sapiens) (P28223 whole entry, looked up): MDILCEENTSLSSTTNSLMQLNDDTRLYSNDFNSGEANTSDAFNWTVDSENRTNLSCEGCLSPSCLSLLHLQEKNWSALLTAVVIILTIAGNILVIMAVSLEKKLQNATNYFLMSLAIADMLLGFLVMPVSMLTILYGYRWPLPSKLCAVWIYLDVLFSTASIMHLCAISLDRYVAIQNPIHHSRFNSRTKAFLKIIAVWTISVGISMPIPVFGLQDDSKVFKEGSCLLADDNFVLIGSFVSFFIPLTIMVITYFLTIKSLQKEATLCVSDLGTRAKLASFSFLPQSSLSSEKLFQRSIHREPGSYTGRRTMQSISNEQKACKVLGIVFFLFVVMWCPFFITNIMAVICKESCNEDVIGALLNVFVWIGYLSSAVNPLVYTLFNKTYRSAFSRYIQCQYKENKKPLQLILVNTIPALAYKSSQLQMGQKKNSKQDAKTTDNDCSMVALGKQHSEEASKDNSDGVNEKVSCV
Procedure, shortened: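 CHO cells stably expressing human HTR2A were plated for 18 h at 37 C, then loaded with calcium dye for 1 h. Compounds were preincubated 5 min at room temperature before DOI (4 nM solution) was added. Kinetic fluorescence was read for 3 min.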

[11] = molecular target: 5-hydroxytryptamine receptor 2A (Homo sapiens) (UniProt P28223); experiment: 5-hydroxytryptamine receptor 2A (HTR2A) small molecule agonists, cell-based qHTS assay (AID 1963587); further: nearly all actives have a fitted effect of over 30% in size
Procedure, shortened: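 HTR2A-CHO cells, plated 18 h at 37 C/5% CO2, dye-loaded 1 h at 37 C; compounds in DMSO added by pin tool (agonist mode). Intracellular calcium flux read as kinetic fluorescence on FDSS over 2 min at 1 s intervals.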

[12] = molecular target: Muscarinic acetylcholine receptor M1 (Homo sapiens) (UniProt P11229); experiment: Cholinergic receptor muscarinic 1 (CHRM1) small molecule antagonists, cell-based qHTS assay (AID 1963588); further: nearly all actives have a fitted effect of over 40% in size; further: potency means the concentration at half of the fitted maximal effect
Sequence of Muscarinic acetylcholine receptor M1 (Homo sapiens) (P11229 whole entry, looked up): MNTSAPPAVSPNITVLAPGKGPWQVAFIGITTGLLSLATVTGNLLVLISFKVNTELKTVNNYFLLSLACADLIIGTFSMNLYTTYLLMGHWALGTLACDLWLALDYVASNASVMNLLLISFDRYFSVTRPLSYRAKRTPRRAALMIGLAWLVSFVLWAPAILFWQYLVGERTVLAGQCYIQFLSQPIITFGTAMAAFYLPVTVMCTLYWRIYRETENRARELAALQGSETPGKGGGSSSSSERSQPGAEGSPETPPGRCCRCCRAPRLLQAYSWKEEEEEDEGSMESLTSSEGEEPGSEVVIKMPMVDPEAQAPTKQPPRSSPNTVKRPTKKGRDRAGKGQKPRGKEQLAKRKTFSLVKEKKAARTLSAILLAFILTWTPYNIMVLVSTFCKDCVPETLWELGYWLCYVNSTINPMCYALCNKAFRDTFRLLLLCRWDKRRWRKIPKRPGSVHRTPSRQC
Procedure, shortened: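 Compounds were tested at 15 concentrations in three independent runs. Dye-loaded CHRM1-CHO cells were exposed 5 min at room temperature before stimulation by acetylcholine added at 50nM. Intracellular calcium was read kinetically on FDSS for 3 min.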

[13] = molecular target: Muscarinic acetylcholine receptor M1 (Homo sapiens) (UniProt P11229); experiment: Cholinergic receptor muscarinic 1 (CHRM1) small molecule agonists, cell-based qHTS assay (AID 1963589); further: nearly all actives have a fitted effect of over 35% in size
Procedure, shortened: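 qHTS, 15-point titration, 3 independent runs: compounds pin-transferred onto dye-loaded CHRM1-CHO cells (human M1), calcium fluorescence followed every second to detect agonism.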

[14] = cAMP Responsive Elements (CRE) small molecule agonists, cell-based qHTS assay (AID 1963590)
Procedure, shortened: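 Quantitative HTS for CRE agonists: HEK 293T CRE-bla cells, overnight plating, 3 h compound incubation at 37 C/5% CO2, then 2 h room-temperature LiveBLAzer B/G FRET substrate loading.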

[15] = cAMP Responsive Elements (CRE) small molecule antagonists, cell-based qHTS assay (AID 1963591; active means well fitted inhibition curve with a large enough effect in the signal ratio in the repeat runs, not every such curve was filed as active; the % refers to the signal ratio)
Procedure, shortened: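 Fluorescence intensity from cleaved LiveBLAzer B/G substrate (2 h, room temperature) quantified CRE-bla activity in HEK 293T cells exposed 3 h to compound with 0.25 uM final NKH477.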

[16] = molecular target: Beta-2 adrenergic receptor (Homo sapiens) (UniProt P07550); experiment: Adrenergic beta2 receptor (ADRB2) small molecule antagonists, cell-based qHTS assay (AID 1963592); further: series mostly up to about 92 µM; nearly all actives have a fitted effect of over 50% in size
Sequence of Beta-2 adrenergic receptor (Homo sapiens) (P07550 whole entry, looked up): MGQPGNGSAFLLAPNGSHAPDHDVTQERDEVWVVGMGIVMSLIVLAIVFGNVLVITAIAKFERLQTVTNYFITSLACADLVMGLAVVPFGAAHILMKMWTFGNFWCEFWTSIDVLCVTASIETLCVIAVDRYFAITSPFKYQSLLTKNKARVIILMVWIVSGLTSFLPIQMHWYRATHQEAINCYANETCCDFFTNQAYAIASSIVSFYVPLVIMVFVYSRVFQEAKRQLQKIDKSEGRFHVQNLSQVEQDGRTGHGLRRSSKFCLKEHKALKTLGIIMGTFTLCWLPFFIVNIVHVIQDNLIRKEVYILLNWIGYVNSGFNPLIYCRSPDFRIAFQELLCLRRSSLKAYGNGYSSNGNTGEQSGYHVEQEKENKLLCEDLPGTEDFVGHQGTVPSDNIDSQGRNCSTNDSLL
Procedure, shortened: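 Assay format: CHO-ADRB2 cells, 18-20hr seeding at 37C/5% CO2, then compound plus 1nM isoproterenol agonist mix for 0.5hr RT. Homogeneous time-resolved fluorescence cAMP detection after 1hr, expressed as 665/615 nm ratio.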

[17] = molecular target: Beta-2 adrenergic receptor (Homo sapiens) (UniProt P07550); experiment: Adrenergic beta2 receptor (ADRB2) small molecule agonists, cell-based qHTS assay (AID 1963593);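 further: CHO cells stably overexpressing human ADRB2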
Procedure, shortened: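 CHO cells stably over-expressing ADRB2 were plated overnight at 37C, then dosed with compounds plus a stimulation mix containing 100uM IBMX and 25uM Ro-20-1724 for 0.5hr at room temperature. cAMP was measured by HTRF competition, 1hr.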

[18] = molecular target: D(2) dopamine receptor (Homo sapiens) (UniProt P14416); experiment: Dopamine D2 receptor (DRD2) small molecule agonists, cell-based qHTS assay (AID 1963594); further: nearly all actives have a fitted effect of over 35% in size
Sequence of D(2) dopamine receptor (Homo sapiens) (P14416 whole entry, looked up): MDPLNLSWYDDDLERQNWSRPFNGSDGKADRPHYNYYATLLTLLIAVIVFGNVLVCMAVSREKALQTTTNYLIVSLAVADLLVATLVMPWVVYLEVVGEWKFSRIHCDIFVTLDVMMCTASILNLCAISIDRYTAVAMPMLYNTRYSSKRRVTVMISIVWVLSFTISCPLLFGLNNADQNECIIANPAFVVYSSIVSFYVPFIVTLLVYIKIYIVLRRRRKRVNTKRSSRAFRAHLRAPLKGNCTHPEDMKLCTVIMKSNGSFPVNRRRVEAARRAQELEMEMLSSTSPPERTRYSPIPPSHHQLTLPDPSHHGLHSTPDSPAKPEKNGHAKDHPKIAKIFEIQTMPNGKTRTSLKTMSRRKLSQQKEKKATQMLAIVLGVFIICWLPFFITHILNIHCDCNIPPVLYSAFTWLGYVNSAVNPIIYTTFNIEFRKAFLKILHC
Procedure, shortened: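 HEK293 cells stably expressing DRD2 were cultured 24 h at 37 C, then given Ro20-1724 (0.1 mM final) and compounds for 10 min at room temperature. NKH477 (200nM) was then added for 30 min. cAMP was read by HTRF.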

[19] = molecular target: D(2) dopamine receptor (Homo sapiens) (UniProt P14416); experiment: Dopamine D2 receptor (DRD2) small molecule antagonists, cell-based qHTS assay (AID 1963595; active means well fitted inhibition curve with a large enough effect in the signal ratio in the repeat runs, with a control signal flat; the % refers to the signal ratio)
Procedure, shortened: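 HEK293 cells stably expressing DRD2 were preincubated with 0.1 mM Ro20-1724, then with compound for 10 min at room temperature. Cells were stimulated with 200 nM NKH477 plus 12 nM quinpirole for 30 min, and cAMP was read by HTRF.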

Measured: Potency

O=[N+]([O-])c1cccc2cccnc12
inactive: all assays above

COP(=O)(OC)O/C(=C/Cl)c1cc(Cl)c(Cl)cc1Cl
active: [2] 51.3 µM | [10] 15.8 µM
not listed: [15] | [17]
inactive: all other assays above

Clc1cccc2ccccc12
not listed: [9] | [17]
inactive: all other assays above

CNC(=O)Oc1ccccc1C(C)C
not listed: [18]
inactive: all other assays above

O=S(=O)(Cl)c1ccccc1
not listed: [9] | [16] | [17]
inactive: all other assays above

O=C(O)C(Br)(Br)Br
not listed: [9]
inactive: all other assays above

CCOP(=S)(OCC)Oc1cc(C)nc(N(CC)CC)n1
not listed: [10] | [14] | [15]
inactive: all other assays above

Clc1ccccc1
not listed: [9] | [14]
inactive: all other assays above

Cc1c(Cl)c(=O)oc2cc(OP(=O)(OCCCl)OCCCl)ccc12
not listed: [14] | [15] | [17] | [18]
inactive: all other assays above

C=COC(C)=O
not listed: [9] | [17]
inactive: all other assays above

Cc1cc(OC(=O)N(C)C)nn1C(=O)N(C)C
not listed: [9] | [14] | [17]
inactive: all other assays above

CN1C(=S)CN=C(c2ccccc2)c2cc(Cl)ccc21
not listed: [9]
inactive: all other assays above

COP(N)(=S)OC
not listed: [17]
inactive: all other assays above

O=C(CBr)c1ccccc1
active: [2] 69 µM
not listed: [9] | [17]
inactive: all other assays above

O=[N+]([O-])c1cc(Cl)c(Cl)cc1Cl
not listed: [9] | [17] | [18]
inactive: all other assays above

CCNc1nc(Cl)nc(NC(C)(C)C)n1
not listed: [9] | [13] | [14] | [17]
inactive: all other assays above

O=C(Nc1ccc(F)cc1F)c1cccnc1Oc1cccc(C(F)(F)F)c1
not listed: [9] | [14] | [15] | [17]
inactive: all other assays above

C[C@H](N)C(=O)c1ccccc1
not listed: [9] | [13] | [16] | [17] | [18]
inactive: all other assays above

Clc1ccc(C(OCCN2CCCCC2)c2ccccc2)cc1 (stereo not drawn)
active: [12] 0.46 µM
not listed: [9] | [10] | [14] | [17] | [19]
inactive: all other assays above

CCCCC(CC)COP(=O)(Oc1ccccc1)Oc1ccccc1 (stereo not drawn)
active: [2] 30.6 µM
not listed: [9] | [14] | [15]
inactive: all other assays above

CN(C)CCN(C)C
not listed: [9] | [10]
inactive: all other assays above

Cc1ccccc1CO[C@@H]1C[C@@]2(C(C)C)CC[C@]1(C)O2
not listed: [9] | [14] | [15]
inactive: all other assays above

O=C(NC(O)C(Cl)(Cl)Cl)NC(O)C(Cl)(Cl)Cl (stereo not drawn)
not listed: [9] | [13] | [15]
inactive: all other assays above

CCOP(=O)(N=C1SCCS1)OCC
not listed: [9] | [11]
inactive: all other assays above

CCOC1Oc2ccc(OS(C)(=O)=O)cc2C1(C)C (stereo not drawn)
not listed: [9] | [12] | [14]
inactive: all other assays above

CCOP(=S)(OCC)SC(CCl)N1C(=O)c2ccccc2C1=O (stereo not drawn)
active: [2] 30.6 µM
not listed: [9] | [12] | [14] | [15] | [16] | [17]
inactive: all other assays above

CCOC(=O)CCl
not listed: [9] | [12] | [15] | [17]
inactive: all other assays above

Fc1ccc(C2(Cn3cncn3)OC2c2ccccc2Cl)cc1 (stereo not drawn)
not listed: [9] | [12] | [14] | [15] | [17] | [18]
inactive: all other assays above

O=C(NC(=O)c1c(F)cccc1F)Nc1ccc(OC(F)(F)C(F)OC(F)(F)F)c(Cl)c1 (stereo not drawn)
not listed: [9] | [13] | [14] | [15]
inactive: all other assays above

c1csc(-c2ccc(-c3cccs3)s2)c1
active: [2] 8.63 µM
not listed: [9] | [14] | [15] | [18]
inactive: all other assays above

C[N+]1(CCC(C(N)=O)(c2ccccc2)c2ccccc2)CCCCC1
not listed: [9] | [11] | [17]
inactive: all other assays above

CCOP(=O)(SC(C)CC)N1CCSC1=O (stereo not drawn)
not listed: [9] | [11] | [17]
inactive: all other assays above

C=C(C)C(=O)OCCCCOC(=O)C(=C)C
not listed: [9] | [13] | [14] | [19]
inactive: all other assays above

O=[N+]([O-])c1cccc2cccc([N+](=O)[O-])c12
not listed: [9] | [10] | [14] | [17]
inactive: all other assays above

CCCC[N+](=O)[O-]
not listed: [9] | [12] | [15] | [17] | [19]
inactive: all other assays above

Nc1ccc([N+](=O)[O-])cc1[N+](=O)[O-]
not listed: [9] | [10] | [17] | [18]
inactive: all other assays above
